Reference: PubChem BioAssay (NCI)
This is part of a sample that, as a whole, favours compounds with a hit. Of some 83,000 tested, about 20% had one in any assay.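 A percent growth of 40 corresponds to 60% growth inhibition; 0 means no net growth; -100 means all cells died. Active threshold: below 10.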 Active and inactive are the calls of the source.

Legend:
Assay in all cases: NCI-60 one-dose screen, 48 h (100 = growth as untreated, 0 = no growth, -100 = all killed)
[1] = test system: SK-MEL-2 melanoma; settings: 10 µM unless noted
[2] = test system: EKVX NSCLC; settings: 10 µM unless noted
[3] = test system: SN12C renal; settings: 10 µM unless noted
[4] = test system: UO-31 renal; settings: 10 µM unless noted
[5] = test system: TK-10 renal; settings: 10 µM unless noted
[6] = test system: ACHN renal; settings: 10 µM unless noted
[7] = test system: CAKI-1 renal; settings: 10 µM unless noted
[8] = test system: A498 renal; settings: 10 µM
[9] = test system: HL-60(TB) leukemia; settings: 10 µM unless noted
[10] = test system: CCRF-CEM leukemia; settings: 10 µM unless noted
[11] = test system: MOLT-4 leukemia; settings: 10 µM unless noted
[12] = test system: SR leukemia; settings: 10 µM unless noted
[13] = test system: RPMI-8226 leukemia; settings: 10 µM unless noted
[14] = test system: OVCAR-8 ovarian; settings: 10 µM unless noted
[15] = test system: OVCAR-5 ovarian; settings: 10 µM unless noted
[16] = test system: SK-OV-3 ovarian; settings: 10 µM unless noted
[17] = test system: IGROV1 ovarian; settings: 10 µM unless noted
[18] = test system: OVCAR-3 ovarian; settings: 10 µM unless noted
[19] = test system: HS 578T breast; settings: 10 µM unless noted
[20] = test system: OVCAR-4 ovarian; settings: 10 µM unless noted

Measured: growth

C[CH2][Sn]([Cl])([Cl])[CH2]C.Oc1ccccc1C=NCCN=Cc1ccccc1O
inactive: [1] 116% | [2] 96.9% | [3] 101% | [4] 72.8% | [5] 117% | [6] 97.5% | [7] 86.5% | [8] 103% | [9] 113% | [10] 92.5% | [11] 86.1% | [12] 103% | [13] 91.9% | [14] 100% | [15] 104% | [16] 101% | [17] 98.9% | [18] 103% | [19] 100%

O=C(CC1(O)C(=O)Nc2ccc(Cl)cc21)c1ccc(C(=O)NCC2CCC3(CC2)OOC2(CCCCC2)OO3)cc1 (centres undefined)
inactive: [1] 12.7% | [3] 28.2% | [8] 26.9% | [15] 47.4% | [20] 14.4% | [16] 57.2% | [19] 16.1%
active: [2] -64.2% | [4] -81.1% | [5] -52.7% | [6] -87.3% | [7] -85.9% | [9] -62% | [10] -41.3% | [11] -39.9% | [13] -42.4% | [14] 3.83% | [17] -18.6% | [18] -76.8%

c1ccc(Nc2nc(-c3ccccc3)c[se]2)cc1
inactive: [1] 105% | [2] 70.3% | [3] 86.2% | [4] 46.2% | [5] 83.5% | [6] 84% | [7] 55.7% | [8] 55.9% | [9] 102% | [10] 101% | [11] 76.2% | [12] 79.6% | [13] 86.6% | [14] 96.3% | [15] 96.7% | [20] 75.6% | [17] 68.8% | [18] 93.5% | [19] 89.6%

c1ccc(COc2ccc3[nH]cc(CCN(Cc4ccccc4)Cc4ccccc4)c3c2)cc1
inactive: [1] 93.6% | [2] 82.8% | [3] 86.3% | [4] 60.3% | [5] 109% | [6] 97.1% | [7] 71.8% | [8] 105% | [9] 91.8% | [10] 73.8% | [11] 70.7% | [12] 69.5% | [13] 74.9% | [14] 98.1% | [20] 95.4% | [16] 91.2% | [17] 90.7% | [19] 99.5%

Oc1c(CCl)cc(Cl)cc1CCl
inactive: [1] 105% | [2] 104% | [3] 122% | [4] 86.4% | [5] 106% | [6] 106% | [7] 104% | [8] 119% | [9] 103% | [10] 108% | [11] 98.4% | [12] 101% | [13] 106% | [14] 112% | [15] 102% | [16] 107% | [17] 115% | [18] 115% | [19] 104%

COC(=O)[C@]12CCC(C)(C)C[C@H]1[C@H]1C(=O)C[C@@H]3[C@@]4(C)C[C@@]5(CC(C)(C)[C@@H]4CC[C@@]3(C)[C@]1(C)CC2)OO[C@@](C)(C(F)(F)F)O5
inactive: [1] 92.3% | [2] 93.6% | [3] 92.4% | [4] 87.8% | [5] 95.7% | [6] 93.6% | [7] 68.7% | [8] 78.2% | [9] 101% | [10] 94.8% | [11] 93.6% | [13] 90.3% | [14] 97.6% | [15] 94.1% | [20] 81.1% | [16] 103% | [17] 97.8% | [18] 106% | [19] 99.7%

CN1CCCCC1C(C)(O)c1ccccc1 (centres undefined)
inactive: [1] 106% | [2] 96.3% | [3] 102% | [4] 92.5% | [5] 94.9% | [6] 108% | [7] 96.4% | [8] 101% | [9] 114% | [10] 112% | [11] 102% | [12] 113% | [13] 114% | [15] 94.2% | [20] 99.8% | [16] 97.8% | [17] 99.8% | [19] 108%

CC12CC=CCC1CCC1C2CCC2(C)C(c3ccc(=O)oc3)CCC12O (centres undefined)
active: [1] -33.6% | [2] -85.1% | [3] -13.1% | [4] -91.4% | [5] -62.2% | [6] -90% | [7] -57% | [8] -22.7% | [9] -14% | [10] 1.08% | [11] -15.7% | [12] -3.66% | [14] -41.8% | [15] -80.6% | [20] -48.1% | [16] -8.44% | [17] -12.3%

COc1cc2c(=O)n(C3CCCCCCC3)c3c4cc[nH]c4ncc3c2cc1OC
active: [8] 4.93% | [20] -9.58% | [19] 2.28%
inactive: [1] 78.7% | [2] 71.6% | [3] 49.8% | [4] 22.5% | [5] 30.8% | [6] 40.9% | [7] 54.6% | [9] 57.6% | [10] 44.9% | [11] 40.6% | [12] 17.4% | [14] 43.7% | [15] 79.3% | [16] 36.5% | [17] 48.4% | [18] 36.8%

CC(=O)Nc1ccc(NC(=O)c2ccc([As](O)O)cc2)cc1
inactive: [1] 96% | [2] 110% | [3] 93.9% | [4] 69.4% | [5] 136% | [6] 105% | [7] 107% | [8] 133% | [9] 44.5% | [10] 47.7% | [11] 108% | [12] 73.8% | [13] 34.5% | [14] 102% | [15] 140% | [20] 103% | [18] 114% | [19] 117%

CC[C@H](C)[C@H](NC(=O)NC(C)(C)C)C(=O)N(C)[C@H](C[C@@H](OC(C)=O)c1nc(C(=O)N[C@@H](Cc2ccccc2)C[C@H](C)C(=O)OC)cs1)C(C)C
active: [8] -10% | [9] -14.6% | [13] -3.75% | [18] -16.8% | [19] 3.72%
inactive: [1] 47.3% | [2] 29.4% | [3] 12.1% | [4] 45.4% | [5] 49.5% | [6] 22.7% | [7] 22.2% | [10] 10.7% | [11] 17.4% | [12] 10.6% | [14] 18% | [15] 34.8% | [20] 36.2% | [17] 24.5%

CCC(CC)CC1(C)CC2(C)CCOC2OO1 (centres undefined)
inactive: [1] 94.9% | [2] 103% | [3] 102% | [4] 88.8% | [5] 98% | [6] 111% | [7] 95.7% | [8] 90.8% | [9] 111% | [10] 103% | [11] 113% | [12] 113% | [13] 103% | [14] 102% | [15] 113% | [20] 95.4% | [17] 114% | [18] 115% | [19] 92.6%

Clc1ccc(CO/N=C(\Cn2ccnc2)c2ccc(Cl)cc2Cl)c(Cl)c1
active: [1] -48% | [2] 6.63% | [3] 2.12% | [4] -3% | [5] -1.82% | [6] 6.26% | [7] 1.17% | [8] -5.95% | [9] -23% | [10] -13.1% | [11] -4.84% | [12] -13.7% | [13] -3.32% | [14] 9.94% | [17] 6.54% | [18] -60.1% | [19] -4.93%
inactive: [15] 15.8% | [20] 20.7%

CC[C@H](C)[C@H](NC(=O)C12C3C4C1C1C2C3C41NC)C(=O)N(C)[C@H](C[C@@H](OC(C)=O)c1nc(C(=O)N[C@@H](Cc2ccccc2)C[C@H](C)C(=O)OC)cs1)C(C)C (some centres undefined)
inactive: [1] 43% | [2] 40.7% | [3] 36.5% | [4] 51.1% | [5] 41.9% | [6] 40.8% | [7] 40.5% | [10] 13.2% | [11] 24.9% | [14] 20.4% | [15] 43.5% | [20] 45.5% | [16] 17.1% | [17] 36.9% | [19] 13%
active: [8] -12.6% | [9] -14.6% | [13] 3.54% | [18] -28.1%

NC(N)=N/N=C\c1c[nH]c2ccc(Br)cc12
inactive: [1] 99.9% | [2] 93.8% | [3] 68.5% | [4] 86.1% | [5] 116% | [6] 95.4% | [7] 101% | [8] 89.7% | [9] 93.5% | [10] 78.6% | [11] 79.2% | [13] 80.8% | [14] 83.1% | [15] 91.8% | [20] 97.2% | [16] 97.4% | [17] 101% | [18] 81.4% | [19] 80.6%

O=C(CCCCCNC1=CC(=O)c2ccccc2C1=O)NCCC[Te]c1ccccc1
inactive: [4] 16.9% | [9] 28.1% | [11] 29.7% | [13] 10.5%
active: [1] 8.28% | [2] -31.9% | [3] -8.47% | [5] -14.8% | [6] -71.2% | [7] -55.8% | [8] -57.7% | [10] -15.3% | [14] 8.94% | [15] -37% | [20] -44.8% | [16] -39.6% | [17] -24% | [18] -43.8% | [19] -9.34%
